Experimental data as given in PubChem BioAssay (Tox21).
Inconclusive results are not listed. Active and inactive are the calls of the source. Calls follow the shape of the dose curve; as a rule, active = well fitted cell-killing curve with a large enough effect in the repeat runs; inconclusive = weak or mixed curves, or effect the other way; inactive = flat fitted curve, though single readings scatter.

Test: cAMP Responsive Elements (CRE) small molecule antagonists, cell-based qHTS assay: qHTS cell viability counter screen (AID 2060913); also: nearly all actives have a fitted effect of over 40% in size
Conditions: CRE-bla HEK293T viability, CellTiter-Glo luminescence, 5 h; series mostly up to 92.4 µM; viability change, negative = cytotoxic: at the top concentration
Procedure, shortened: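 CRE-bla HEK293T cells were seeded in assay medium with 10% dialyzed FBS, incubated 18 hrs at 37 C, then exposed to compounds plus 0.25 uM final NKH477 for 3 hrs. Viability was read by CellTiter-Glo luminescence after 30 min, in the same wells.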
% is scaled to controls: 0 for no effect and ±100 for the full control effect; potency is read from the fitted curve at half-maximal effect.

SMILES	Potency	viability change, negative = cytotoxic
O	inactive	–
CCOc1cc(N)c(Cl)cc1C(=O)NCC1CN(Cc2ccc(F)cc2)CCO1 (stereo not drawn)	–	-0.53% [at 42.5 µM] (inactive)
Cc1onc(-c2ccccc2)c1-c1ccc(S(N)(=O)=O)cc1	–	2.62% [at 42.5 µM] (inactive)
COc1ccc(OC)c(NC(=O)CC(C)=O)c1	–	4.24% (inactive)
CNc1c2c(nn1C)CCCC2	–	-0.578% [at 42.5 µM] (inactive)
CN(C)CCN(C)CCN(C)C	–	3.24% (inactive)
CN(CC1(C)CCCO1)S(=O)(=O)c1ccc(Cl)c(S(N)(=O)=O)c1 (stereo not drawn)	–	-1.01% [at 42.5 µM] (inactive)
CCCCCCCCCCCCCCCCOP(=O)([O-])OCC[N+](C)(C)C	–	-5.92% [at 42.5 µM] (inactive)
CCCCC/C=C\C=C\C(=O)OCC	–	7.12% (inactive)
O=C(OCC(COC(=O)c1cccnc1)(COC(=O)c1cccnc1)COC(=O)c1cccnc1)c1cccnc1	–	7.93% [at 42.5 µM] (inactive)
CC[C@H]1O[C@]2(CC[C@@H]1C)C[C@@H]1C[C@@H](C/C=C(\C)C[C@@H](C)/C=C/C=C3\CO[C@@H]4[C@H](O)C(C)=C[C@@H](C(=O)O1)[C@]34O)O2	30.4 µM (active)	–
c1ccc2ccccc2c1	inactive	–
CCN(CCC#N)c1ccccc1	–	-0.812% (inactive)
O=C1NC(c2ccccc2)(c2ccccc2)C(=O)N1COP(=O)(O)O	–	1.35% [at 42.5 µM] (inactive)
COC(=O)Nc1nc2ccc(C(=O)c3ccccc3)cc2[nH]1	–	-2.16% [at 42.5 µM] (inactive)
COc1cc(/C=C/C(N)=O)cc(OC)c1OC	–	2.08% [at 42.5 µM] (inactive)
O=C(O)CCC(=O)O	inactive	–
NCc1cccc(CN)c1	inactive	–
